Results filed as inconclusive are left out. The source made the active and inactive calls. Calls come from the whole dose curve; as a rule, active = well fitted curve in the direction sought with a large enough effect in the repeat runs; inconclusive = weak or mixed curves; inactive = no such curve, though single readings can be large; an effect the other way counts as inactive or inconclusive.
Key:
[1] = A CellTox Green Cytotoxicity Assay to monitor cytotoxicity in HEK293 cells - 40 hour (AID 1224871); note: nearly all actives have a fitted effect of over 45% in size
Outline: (§1)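 Each value comes from one timepoint of a single continuous run in which HEK293 cells with CellTox Green were exposed to compound for up to 40 h at 37 C, dye fluorescence rising with cell death.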

[2] = qHTS RealTime-Glo MT Cell Viability Assay in HEK293 cells - 16 hour (AID 1224872); note: top concentration of the series differs between compounds; nearly all actives have a fitted effect of over 50% in size
Outline: (§2)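 Homogeneous bioluminescent viability format in HEK293 cells (600 cells/well). Following 5 h at 37 C/5% CO2, 23 nL compound was pintooled; the signal was measured repeatedly during 40 h incubation.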

[3] = A CellTox Green Cytotoxicity Assay to monitor cytotoxicity in HEK293 cells - 24 hour (AID 1224875); note: series mostly up to about 77 µM; nearly all actives have a fitted effect of over 45% in size
Outline: as §1

[4] = A CellTox Green Cytotoxicity Assay to monitor cytotoxicity in HepG2 cells - 16 hour (AID 1224876); note: nearly all actives have a fitted effect of over 45% in size
Outline: (§3)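 Continuous culture of HepG2 cells with a membrane-impermeant DNA dye; rising fluorescence marks dead cells. Compound exposure lasted up to 40 h at 37 C, with reads every 8 h from 0 h.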

[5] = qHTS RealTime-Glo MT Cell Viability Assay in HepG2 cells - 32 hour (AID 1224877); note: nearly all actives have a fitted effect of over 55% in size
Outline: (§4)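 Cell number in HepG2 cultures estimated from NanoLuc luminescence generated by metabolic reduction of a prosubstrate by living cells. The homogeneous, nonlytic format allowed repeated reads at 0, 8, 16, 24, 32 and 40 h of compound exposure.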

[6] = A CellTox Green Cytotoxicity Assay to monitor cytotoxicity in HepG2 cells - 40 hour (AID 1224879); note: nearly all actives have a fitted effect of over 40% in size
Outline: as §3

[7] = qHTS RealTime-Glo MT Cell Viability Assay in HEK293 cells - 0 hour (AID 1224880); note: top concentration of the series differs between compounds; nearly all actives have a fitted effect of over 45% in size
Outline: (§5)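 qHTS format; HEK293 cells with NanoLuc/prosubstrate reagent, 37 C/5% CO2 for 5 h pre-dosing; compounds 23 nL in DMSO; luminescence at each time point reflects viable cells.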

[8] = A CellTox Green Cytotoxicity Assay to monitor cytotoxicity in HEK293 cells - 32 hour (AID 1224881); note: nearly all actives have a fitted effect of over 40% in size
Outline: as §1

[9] = A CellTox Green Cytotoxicity Assay to monitor cytotoxicity in HepG2 cells - 0 hour (AID 1224882); note: nearly all actives have a fitted effect of over 35% in size
Outline: as §3

[10] = A CellTox Green Cytotoxicity Assay to monitor cytotoxicity in HepG2 cells - 32 hour (AID 1224883); note: nearly all actives have a fitted effect of over 50% in size
Outline: as §3

[11] = A CellTox Green Cytotoxicity Assay to monitor cytotoxicity in HEK293 cells - 8 hour (AID 1224884); note: nearly all actives have a fitted effect of over 35% in size
Outline: as §1

[12] = qHTS RealTime-Glo MT Cell Viability Assay in HepG2 cells - 16 hour (AID 1224885); note: nearly all actives have a fitted effect of over 50% in size
Outline: as §4

[13] = qHTS RealTime-Glo MT Cell Viability Assay in HEK293 cells - 24 hour (AID 1224886); note: top concentration of the series differs between compounds; nearly all actives have a fitted effect of over 50% in size
Outline: as §2

[14] = qHTS RealTime-Glo MT Cell Viability Assay in HEK293 cells - 8 hour (AID 1224887)
Outline: as §5

[15] = A CellTox Green Cytotoxicity Assay to monitor cytotoxicity in HEK293 cells - 16 hour (AID 1224888); note: nearly all actives have a fitted effect of over 35% in size
Outline: as §1

[16] = qHTS RealTime-Glo MT Cell Viability Assay in HepG2 cells - 0 hour (AID 1224889); note: nearly all actives have a fitted effect of over 50% in size
Outline: as §4

[17] = qHTS RealTime-Glo MT Cell Viability Assay in HepG2 cells - 8 hour (AID 1224873); note: nearly all actives have a fitted effect of over 55% in size
Outline: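 HepG2 cells (600/well) mixed with RealTime-Glo MT reagent, settled 5 h at 37 C/5% CO2 before compound addition. Nonlytic NanoLuc luminescence from viable-cell prosubstrate reduction read repeatedly during 40 h treatment at 37 C.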

[18] = qHTS RealTime-Glo MT Cell Viability Assay in HEK293 cells - 40 hour (AID 1224874); conditions: RealTime-Glo luminescence; max response: stronger effect = lower value; note: nearly all actives have a fitted effect of over 50% in size
Outline: as §5

[19] = A CellTox Green Cytotoxicity Assay to monitor cytotoxicity in HepG2 cells - 24 hour (AID 1224878); note: nearly all actives have a fitted effect of over 45% in size
Outline: as §3
% is set by controls: 0 for no effect and ±100 for the full control effect.

CC(=O)Nc1ccc(S(N)(=O)=O)cc1
inactive: Potency [1] | Potency [2] | Potency [3] | Potency [4] | Potency [5] | Potency [6] | Potency [7] | Potency [8] | Potency [9] | Potency [10] | Potency [11] | Potency [12] | Potency [13] | Potency [14] | Potency [15] | Potency [16]

CC(C)CNCC(C)C
inactive: Potency [1] | Potency [2] | Potency [17] | max response [18] 0.947% | Potency [4] | Potency [5] | Potency [19] | Potency [6] | Potency [7] | Potency [8] | Potency [9] | Potency [10] | Potency [11] | Potency [12] | Potency [13] | Potency [14] | Potency [16]

Cc1ccc(=O)n(-c2ccccc2)c1
inactive: Potency [1] | Potency [2] | Potency [17] | Potency [3] | Potency [4] | Potency [5] | Potency [6] | Potency [7] | Potency [8] | Potency [9] | Potency [10] | Potency [11] | Potency [12] | Potency [13] | Potency [14] | Potency [15] | Potency [16]

O=C(O)c1ccccc1OP(=O)(O)O
inactive: Potency [1] | Potency [2] | Potency [17] | Potency [3] | Potency [4] | Potency [5] | Potency [19] | Potency [6] | Potency [7] | Potency [8] | Potency [9] | Potency [10] | Potency [11] | Potency [12] | Potency [13] | Potency [14] | Potency [16]

— PubChem BioAssay (Tox21)
